ADAM17 inh – inhibitors of human ADAM17; recombinant ADAM17, EDANS/DABCYL FRET peptide cleavage; inhibition, % at 6.95 µM; hit rate 0.83% among 370,000; AID 720648;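 active = inhibition above the mean of compounds lying between control limits plus 3 SD, set per campaign, cut at about 8.5% in these data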;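 also: 0% = DMSO-only wells as the low control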
PLCg1 inh – blocks human PLC-gamma1 enzyme activity; purified PLC-gamma1, fluorogenic substrate, fluorescence; inhibition, % at 12.2 µM; hit rate 0.84% among 370,000; AID 720700; in the data active = inhibition above about 9.5%
PLC-beta3 inh – blocks human PLC-beta3 enzyme activity | hit rate 0.18% among 370,000 | inhibition, % at 12.2 µM | Q01970 | Purified PLC-beta3, fluorogenic substrate, fluorescence; in the data active = inhibition above about 11%;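 also: 0% = median of compound wells on plate and 100% = full blocker control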
KLK7 zymogen act – proKLK7 (human) activation, primary screen; P49862; purified proKLK7, EDANS-DABCYL substrate fluorescence; 100% is mature enzyme control, 0% vehicle; activation, % at 7 µM; hit rate 0.9% among 370,000; AID 652039;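 active = activation above the mean of all tested compounds plus 3 SD, computed per campaign excluding outliers beyond control limits, cut at about 13% in these data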
ADAM10 inh – inhibitors of human ADAM10; inhibition, % at 7 µM; recombinant ADAM10, EDANS/DABCYL FRET peptide cleavage, 3 h; AID 720582; O14672; hit rate 0.62% among 370,000;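 active = inhibition above a per-campaign cutoff equal to the mean of compounds falling between control-based bounds plus 3 SD, cut at about 20% in these data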;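 also: 0% = DMSO wells while the 100% control is not disclosed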
Target sequence (O14672 214-748 limits assumed): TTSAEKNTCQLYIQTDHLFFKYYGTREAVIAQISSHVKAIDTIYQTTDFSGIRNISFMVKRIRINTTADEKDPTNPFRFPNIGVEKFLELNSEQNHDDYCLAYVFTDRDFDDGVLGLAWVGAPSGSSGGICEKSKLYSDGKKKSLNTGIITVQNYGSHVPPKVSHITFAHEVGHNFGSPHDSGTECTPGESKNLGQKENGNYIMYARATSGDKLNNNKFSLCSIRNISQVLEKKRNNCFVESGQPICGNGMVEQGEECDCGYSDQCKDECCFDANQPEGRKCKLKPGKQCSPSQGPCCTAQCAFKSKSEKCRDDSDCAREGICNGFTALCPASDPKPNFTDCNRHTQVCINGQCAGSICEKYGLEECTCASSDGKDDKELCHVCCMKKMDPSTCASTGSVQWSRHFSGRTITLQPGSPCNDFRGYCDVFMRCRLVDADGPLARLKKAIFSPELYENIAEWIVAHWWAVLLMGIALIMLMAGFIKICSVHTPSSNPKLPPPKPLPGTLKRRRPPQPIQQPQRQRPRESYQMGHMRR
ADAM10 ctr – counter-screen for ADAM17 exosite inhibitors: inhibitors of human ADAM10. shares compounds with ADAM17 inh. AID 743256. inhibition, % at 6.95 µM. hit rate 47% among 2,900. recombinant ADAM10, EDANS/DABCYL FRET peptide cleavage, 3 h;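 active = mean inhibition over the triplicate runs exceeds the activity threshold set in the earlier primary screen, cut at about 20% in these data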;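 also: 0% = DMSO wells and 100% = marimastat wells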
ADAM17 confirm – human ADAM17 inhibition, confirmation; inhibition, % at 6.95 µM; hit rate 65% among 2,900; shares compounds with ADAM17 inh; recombinant ADAM17, EDANS/DABCYL QFRET peptide cleavage; AID 743257;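 active = mean inhibition across replicates above the hit cutoff set in the primary screen, cut at about 8.5% in these data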;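 also: 0% = DMSO wells and 100% = marimastat wells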
Numbers without * were called inactive. An excerpt weighted towards active compounds, which were near 2.9% of everything screened.

For Cc1cccc(NC(=O)c2nc[nH]c2C(=O)N[C@@H](CC(C)C)C(=O)OC(C)(C)C)c1 the results were ADAM17 inh 11*, PLCg1 inh 0, PLC-beta3 inh 2, KLK7 zymogen act 0, ADAM10 inh 19, ADAM10 ctr 30* and ADAM17 confirm 16*.
Screening Cc1c(C(C)(C)O)[nH]c2cc(C(F)(F)F)ccc12 returned ADAM17 inh -3, PLCg1 inh 0, PLC-beta3 inh -1, KLK7 zymogen act 0 and ADAM10 inh 5.
COC(=O)Cc1ccc(NC(=S)NC2CC2)cc1 was read as ADAM17 inh -1, PLCg1 inh 3, PLC-beta3 inh 1, KLK7 zymogen act 0 and ADAM10 inh 14.
O=C(NC(Cc1c[nH]c2ccccc12)C(=O)OCC(=O)c1cccc2ccccc12)c1cccs1 (stereo unspecified) was read as ADAM17 inh 9.5*, PLCg1 inh -8, PLC-beta3 inh -14, KLK7 zymogen act -6, ADAM10 inh 10, ADAM10 ctr 9 and ADAM17 confirm 8.9*.
For Cc1cc(NC(=O)/C(C#N)=C/c2ccco2)n(-c2ccccc2)n1 the results were ADAM17 inh 9.0*, PLCg1 inh 0, PLC-beta3 inh -2, KLK7 zymogen act 0, ADAM10 inh 16, ADAM10 ctr 20* and ADAM17 confirm 11*.
For COc1c(NC=O)c2c(c([N+](=O)[O-])c1OC)C(=O)OC2 the results were ADAM17 inh 8.8*, PLCg1 inh 5, PLC-beta3 inh 6, KLK7 zymogen act 0, ADAM10 inh 6, ADAM10 ctr -6 and ADAM17 confirm -2.
`CCn1c(CC(=O)Nc2cccc(OC)c2)nnc1SCC(=O)N1CCN(c2ccccc2)CC1` gave ADAM17 inh 12*, PLCg1 inh 8, PLC-beta3 inh 2, KLK7 zymogen act 0, ADAM10 inh 4, ADAM10 ctr 30* and ADAM17 confirm 18*.
COC(=O)c1cc(C(=O)OC)n(Cc2ccc(C)cc2)c1C was read as ADAM17 inh 9.2*, PLCg1 inh 1, PLC-beta3 inh -8, KLK7 zymogen act 0, ADAM10 inh 7, ADAM10 ctr 0 and ADAM17 confirm 3.
Screening COc1ccc(-c2nn(-c3ccccc3)cc2/C=N/NC(=O)c2cccc(S(=O)(=O)Nc3ccccc3Cl)c2)cc1 returned ADAM17 inh 9.2*, PLCg1 inh -161, PLC-beta3 inh -264, KLK7 zymogen act -11, ADAM10 inh -36, ADAM10 ctr -218 and ADAM17 confirm -31.
Screening O=C(NCCn1cc(SCc2ccc(F)cc2)c2ccccc21)c1c(F)cccc1F returned ADAM17 inh 9.3*, PLCg1 inh -2, PLC-beta3 inh -2, KLK7 zymogen act 0, ADAM10 inh 12, ADAM10 ctr 41* and ADAM17 confirm 21*.
`COc1ccc(O)c(/C=N/NC(=O)c2ccc(N3CCCC3=O)cc2)c1` gave ADAM17 inh -2, PLCg1 inh -24, PLC-beta3 inh -33, KLK7 zymogen act -3 and ADAM10 inh 4.
Screening Cc1ccc(C)c(NC(=S)NC(C)C(c2cccs2)N2CCOCC2)c1 (stereo unspecified) returned ADAM17 inh -4, PLCg1 inh 1, PLC-beta3 inh 4, KLK7 zymogen act 0 and ADAM10 inh -4.
`CN(C)C(=O)CCc1ccc2c3c([nH]c2c1)[C@]1(C)[C@@H](C(=O)N2CCOCC2)C[C@H](CC(=O)NCc2ccco2)C(=O)N1CC3` gave ADAM17 inh -3, PLCg1 inh -2, PLC-beta3 inh 1, KLK7 zymogen act 1 and ADAM10 inh -9.
`COc1cc(/C=C/CNC[C@H]2O[C@@H](n3cc(C)c(=O)[nH]c3=O)C[C@@H]2O)ccc1O` gave ADAM17 inh 1, PLCg1 inh -5, PLC-beta3 inh -3, KLK7 zymogen act 1 and ADAM10 inh -2.
For O=C(N/N=C/c1ccc[nH]1)c1cc(-c2ccc(Cl)cc2)nc2ccccc12 the results were ADAM17 inh 9.6*, PLCg1 inh -47, PLC-beta3 inh -78, KLK7 zymogen act -6, ADAM10 inh 16, ADAM10 ctr 22* and ADAM17 confirm 15*.
For CS(=O)(=O)c1nc(-c2ccccc2)c(-c2ccccc2)[nH]1 the results were ADAM17 inh 0, PLCg1 inh 0, PLC-beta3 inh -1, KLK7 zymogen act 0 and ADAM10 inh -6.
CCN(CC)c1ccc2c(Cl)cc(=O)oc2c1 was read as ADAM17 inh -47, PLCg1 inh -306, PLC-beta3 inh -429, KLK7 zymogen act 3 and ADAM10 inh -142.
CC(C)c1ccc(OCC(=O)NNC(=O)c2cnccn2)cc1 was read as ADAM17 inh -2, PLCg1 inh 3, PLC-beta3 inh -8, KLK7 zymogen act 0 and ADAM10 inh 5.
`O=C(Nc1ccc(Oc2ccc(NC(=O)c3ccco3)c(NC(=O)c3ccco3)c2)cc1)c1ccco1` gave ADAM17 inh 3, PLCg1 inh 1, PLC-beta3 inh 0, KLK7 zymogen act 0 and ADAM10 inh 7.
Screening COc1cc2c(cc1OC)[C@@H](NC(=O)COc1ccccc1)[C@H](OCc1ccccc1)C2 returned ADAM17 inh -2, PLCg1 inh 5, PLC-beta3 inh -2, KLK7 zymogen act 0 and ADAM10 inh -2.
Screening CC1=C(C(=O)N(C)C)CC(CC(=O)NCCCCc2ccccc2)C(=O)N1Cc1ccc(C(C)(C)C)cc1 (stereo unspecified) returned ADAM17 inh 11*, PLCg1 inh 6, PLC-beta3 inh -2, KLK7 zymogen act 0, ADAM10 inh -2, ADAM10 ctr 26* and ADAM17 confirm 12*.
For CCCCNS(=O)(=O)c1ccc(NC(=O)C(Sc2ccccc2)c2ccccc2)cc1 (stereo unspecified) the results were ADAM17 inh 17*, PLCg1 inh 5, PLC-beta3 inh 7, KLK7 zymogen act 1, ADAM10 inh 38*, ADAM10 ctr 46* and ADAM17 confirm 27*.
`O=C(O)c1cccc(NC(=O)C23CC4CC(C2)CC(n2cnc(Cl)n2)(C4)C3)c1` gave ADAM17 inh -5, PLCg1 inh 2, PLC-beta3 inh 1, KLK7 zymogen act 1 and ADAM10 inh 10.
`Cc1c(Cl)cccc1NC(=S)NCCC(c1ccccc1)c1ccccc1` gave ADAM17 inh 9.2*, PLCg1 inh 10*, PLC-beta3 inh -1, KLK7 zymogen act 0, ADAM10 inh 15, ADAM10 ctr 21* and ADAM17 confirm 10*.
Screening O=C(NCc1ccco1)/C(=C/c1cccc(C(F)(F)F)c1)c1nc2ccccc2[nH]1 returned ADAM17 inh -24, PLCg1 inh -50, PLC-beta3 inh -62, KLK7 zymogen act -1 and ADAM10 inh -70.

High-throughput results (PubChem BioAssay)
